This is a sample that favours compounds with a hit; in the whole collection about 3.3% have one here.
PERK inh = blocks human PERK kinase | Q9NZJ5 | CHO PERK-DD fusion, SEAP luminescence translation reporter | inhibition, % at 5.6 µM | actives 0.17% (n = 220,000) | AID 1416;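 active means inhibition above the mean inhibition of all tested compounds plus 3 SD, set separately per screening campaign, cut at about 2.9% in these data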;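 further: PERK kinase domain activated by AP20187 dimerizer at 100 nM; 0% = DMSO with dimerizer and 100% = rapamycin at 8.4 µM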
Target sequence (Q9NZJ5 whole entry, looked up, the tested form may be a part): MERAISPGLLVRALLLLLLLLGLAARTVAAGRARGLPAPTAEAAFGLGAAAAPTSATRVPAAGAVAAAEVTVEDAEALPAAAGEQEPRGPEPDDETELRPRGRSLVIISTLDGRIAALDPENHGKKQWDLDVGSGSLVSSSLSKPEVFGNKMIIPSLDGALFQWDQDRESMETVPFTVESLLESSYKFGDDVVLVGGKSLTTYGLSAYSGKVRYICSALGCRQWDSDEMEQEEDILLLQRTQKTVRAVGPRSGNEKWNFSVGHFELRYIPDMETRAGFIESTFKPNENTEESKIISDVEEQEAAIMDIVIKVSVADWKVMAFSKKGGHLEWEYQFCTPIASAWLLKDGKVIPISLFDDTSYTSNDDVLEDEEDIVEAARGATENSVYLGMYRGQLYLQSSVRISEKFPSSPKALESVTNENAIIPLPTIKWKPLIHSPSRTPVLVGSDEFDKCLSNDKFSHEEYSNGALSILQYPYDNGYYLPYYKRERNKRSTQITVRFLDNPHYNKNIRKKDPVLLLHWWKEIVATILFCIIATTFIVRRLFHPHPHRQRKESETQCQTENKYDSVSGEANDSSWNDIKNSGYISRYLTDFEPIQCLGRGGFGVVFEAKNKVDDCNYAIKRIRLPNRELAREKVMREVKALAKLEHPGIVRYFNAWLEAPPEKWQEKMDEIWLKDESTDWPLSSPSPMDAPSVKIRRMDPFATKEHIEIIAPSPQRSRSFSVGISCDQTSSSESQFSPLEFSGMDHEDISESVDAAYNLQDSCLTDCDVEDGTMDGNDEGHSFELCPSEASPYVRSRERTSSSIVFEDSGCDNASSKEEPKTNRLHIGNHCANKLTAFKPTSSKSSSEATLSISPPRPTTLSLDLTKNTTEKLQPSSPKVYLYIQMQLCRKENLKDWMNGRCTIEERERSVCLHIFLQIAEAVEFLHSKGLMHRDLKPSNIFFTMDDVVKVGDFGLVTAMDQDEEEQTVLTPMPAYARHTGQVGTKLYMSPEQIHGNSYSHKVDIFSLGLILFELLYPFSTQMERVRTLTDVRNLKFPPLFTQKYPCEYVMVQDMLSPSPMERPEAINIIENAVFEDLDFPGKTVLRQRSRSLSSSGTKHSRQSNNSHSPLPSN
ROMK mod = modulators of human ROMK potassium channel | actives 2% (n = 130,000) | Tet-inducible ROMK, thallium flux fluorescence; actives lie on both sides | B-score at 10 µM;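 active means signal ratio slope over the read window, or its plate-corrected B-score, at least 3 SD from the plate mean, either direction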;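 further: B-score of the F/F0 ratio slope over 7 to 12 s after thallium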
WT yeast gro inh = growth inhibition of WT yeast, mitochondrial fusion screen; AID 1362; mitochondrial fusion phenotypic screen, WT strain; actives 2.1% (n = 190,000); inhibition, % at 10 µM; in the data active means inhibition above about 58%; tested in S. cerevisiae
Arbovirus anti = blocks arbovirus infection; arbovirus infection cell-based antiviral screen; inhibition, % at 10 µM; actives 0.37% (n = 200,000); AID 1251; in the data active means inhibition above about 30%
Numbers without * were called inactive; / = no result shown.

SMILES	PERK inh	ROMK mod	WT yeast gro inh	Arbovirus anti
CCOC(=O)c1c(C)n(C)c2ccc(OCC(O)CN(CC)CC)cc12 (centres undefined)	0	/	14	1
Cn1nc(C(F)(F)F)c(C(=O)Nc2ccc(F)cc2F)c1Sc1ccc(C(F)(F)F)cc1	0	/	13	1
CCOC(=O)c1c(-c2ccc(OC)cc2)csc1/N=C/C1=C(O)CCCC1=O	0	-0.37	60*	-15
O=C(Nc1nnc(-c2ccco2)o1)c1ccc(Cl)cc1	1	-0.26	65*	-9
CN(C)c1nc(NCc2ccccc2)nc(N/N=C/c2ccc(Cl)cc2Cl)n1	2	/	29	-5
Clc1ccc(Cn2c(-c3cccnc3Cl)nc3ccccc32)cc1	0	-0.48	8	-11
Cc1cc(Oc2nc3c(C)cccn3c(=O)c2/C=C(\C#N)S(=O)(=O)c2ccccc2)ccc1Cl	1	/	24	-33
CCOC(=O)N1CCN(C(=O)COc2cccc3c2CCN(Cc2ccccc2C)C3=O)CC1	-1	/	23	10
CCCCCCCc1nn2c(=O)cc(O)nc2s1	0	/	-11	15
COc1ccc(C(=O)Nc2ccc3oc(-c4cccnc4)nc3c2)cc1OC	1	-1	-10	3
C#CC(CO)N(CCN(Cc1ccccc1)C(C#C)CO)Cc1ccccc1 (centres undefined)	-2	-0.0024	4	-2
Cc1ccc(-n2cc(CN(C)Cc3ncc[nH]3)c(-c3cccc(C)c3)n2)cc1	0	-0.63	59*	-8
Cc1ccc(NC(=O)CN(Cc2ccccc2)S(C)(=O)=O)cc1C	0	/	14	4
Cc1ccc(/C=C/c2ccc(=O)n(Cc3ccc(Cl)cc3Cl)n2)cc1	3.0*	/	-6	0
CC1CCCC(C)N1C(=O)Nc1cccc(Cl)c1 (centres undefined)	2.9*	/	-6	0
Cc1ccc(-n2cc(CN(C)Cc3nccn3C)c(-c3ccc(F)cc3)n2)cc1	0	1.3	76*	-33
COc1cc(OC)nc(NC(=O)COC(=O)C2CCCCC2)n1	-1	1.2	4	2
CSC1=NC(C)(C)C=C(/C=C/c2ccc(Cl)cc2)N1	0	0.12	21	-27
CCOC(=O)c1c(-c2cccs2)csc1NC(=O)C(C)(C)C	-1	/	60*	-36
CCN=c1scc(C)n1/N=C/c1cc(Br)c(O)c(Br)c1	1	2.5	13	31*
CC1CCN(S(=O)(=O)c2ccc(N/N=C(/C#N)C(N)=O)cc2)CC1	-1	/	78*	7
Cc1cc(/C=C(/C#N)c2cccc(F)c2)c(C)n1-c1cccnc1	0	/	35	-2
Cn1cc(S(=O)(=O)Nc2ccc3c(c2)OCCO3)cn1	1	0.35	-1	6
O=C(CSc1nc2ccccc2c(=O)n1CCCN1CCOCC1)NC12CC3CC(CC(C3)C1)C2	1	0.0079	16	-21
C=C(C)C1CC=C(C)/C(=N/NC(=O)COc2ccc(C)cc2)C1 (centres undefined)	-1	/	-10	-5
SMILES	PERK inh	ROMK mod	WT yeast gro inh	Arbovirus anti
On1c(-c2ccc(Cl)cc2)nc2ccccc21	1	0.00032	79*	18
O=C(c1ccccc1)c1nc[nH]c1C(=O)Nc1ccccc1	2	/	-3	-11
CNC(=S)N1N=C(c2ccc(C)cc2)CC1c1ccc(Cl)cc1 (centres undefined)	-1	-0.88	-6	4
COc1ccc(CN(C)C(=O)CCl)cc1	0	-0.48	-10	7
Cc1ccc2c(c1)c1c3n2CCN=C3CCC1	0	-1.3	0	-6
CC(C)CNS(=O)(=O)c1ccc(S(=O)(=O)N2CCCN(Cc3ccccc3)C2)cc1	1	/	83*	2
COc1cc(C)nc(N(C)S(=O)(=O)c2ccccc2Cl)n1	1	-0.33	14	5
Cc1ccc(SCCNC(=S)Nc2ccccc2)cc1	0	-0.027	74*	-26
COc1ccc(-c2cc(-c3nnc(COC(=O)CC4CC5CCC4C5)o3)c3ccccc3n2)cc1OC (centres undefined)	-2	-0.94	19	-6
CC(NC(=O)Cn1ncc(Cl)c(Cl)c1=O)C12CC3CC(CC(C3)C1)C2 (centres undefined)	1	-1.5	64*	-36
COc1cccc2c1c(NC(=O)Nc1ccc(F)cc1F)nn2C	-1	/	/	/
O=C(c1ccc(Cl)cc1[N+](=O)[O-])N(Cc1ccccc1)Cc1ccccc1	0	0.33	61*	-1
CC(C)Cn1c(/C=N/Nc2nc3ccccc3[nH]2)nc2ccccc21	0	/	60*	-22
CCN(Cc1ccccc1)c1ccc(/C=N/NC(=S)NC(C)C)cc1	1	-0.14	69*	15

High-throughput results from PubChem BioAssay.
